Results published in PubChem BioAssay AID602350 (Broad Institute, 2012).
Entries with a potency or affinity are not part of this list. Active and inactive are the calls of the source.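 How the source made its calls: active means absorbance falls by 30% or more versus neutral controls, with a potency fitted within twice the top valid dose; inconclusive means no clear call, values can overlap the other calls; inactive means change opposite to expected direction, plus the rest.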

molecular target: Protein disulfide-isomerase (Homo sapiens) (UniProt P07237); assay: inhibition of PDI-driven insulin aggregation – biochemical, turbidity, absorbance, cherry-picked samples, dose response (AID 602350); conditions: recombinant PDI insulin aggregation, absorbance 650 nm, 90 min; series mostly up to 19.5 µM; activity change, negative = inhibition: at the top concentration;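 further: 0% = neutral controls and -100% = rutin hydrate positive control wells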
Sequence (P07237 whole entry, looked up): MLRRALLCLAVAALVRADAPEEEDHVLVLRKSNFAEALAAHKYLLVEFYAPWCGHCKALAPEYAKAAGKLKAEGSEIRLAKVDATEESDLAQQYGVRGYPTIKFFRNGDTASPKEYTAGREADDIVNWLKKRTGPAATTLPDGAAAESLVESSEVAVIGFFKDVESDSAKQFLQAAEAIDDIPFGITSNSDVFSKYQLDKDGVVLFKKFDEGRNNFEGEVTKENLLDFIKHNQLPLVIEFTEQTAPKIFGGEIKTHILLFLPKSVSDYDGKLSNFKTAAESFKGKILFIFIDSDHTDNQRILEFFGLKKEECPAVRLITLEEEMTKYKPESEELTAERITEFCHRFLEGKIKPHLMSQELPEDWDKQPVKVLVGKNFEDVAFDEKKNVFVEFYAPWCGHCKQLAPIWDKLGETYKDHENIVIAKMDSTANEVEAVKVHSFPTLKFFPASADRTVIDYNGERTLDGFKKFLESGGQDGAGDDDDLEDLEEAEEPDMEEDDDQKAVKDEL

SMILES | activity change, negative = inhibition
Cc1ccc(NC(=O)NC(=O)CN2CCC(C(N)=O)CC2)c(C)c1 | -0.809% (inactive)
Cc1c(C(=O)N2CCOCC2)sc2ncn(CC(=O)N3CCC(C)CC3)c(=O)c12 | 3.57% (inactive)
Cc1[nH]c2ccc(C(=O)NC3CCCC3)cc2c1C | 0.629% (inactive)
CC[C@]12c3[nH]c4cc(-c5ccco5)ccc4c3CCN1C(=O)[C@@H](CC(=O)NCc1ccco1)C[C@@H]2C(=O)N1CCN(C(=O)c2ccco2)CC1 | -7.56% (inactive)
COc1ccc(C[C@@H]2OC3(C=CC(=O)C=C3)O[C@H]2Cc2ccc(OC)cc2)cc1 | -2.56% [at 2.1 µM] (inactive)
COCCN(CC(=O)Nc1ccccc1C(F)(F)F)C(=O)/C=C/c1cc(Cl)c2c(c1)OCCO2 | 11.7% (inactive)
Cc1noc(C)c1S(=O)(=O)Nc1ccc2c(c1)CC(=O)N([C@@H](C)CO)C[C@@H](C)[C@@H](CN(C)S(=O)(=O)c1ccc(F)cc1)O2 | -24.7% (inactive)
O=C(C[C@H]1C[C@H](C(=O)N2CCCCC2)[C@@]2(CCc3ccccc3)c3[nH]c4cc(-c5ccco5)ccc4c3CCN2C1=O)NCCC1=CCCCC1 | -0.872% (inactive)
COc1ccc(CNC(=O)c2ccc(CS(=O)Cc3cccc(Cl)c3)o2)cc1 (centres undefined) | 2.11% (inactive)
COc1ccc(N(CC(=O)NCCSC2CCCCC2)S(=O)(=O)c2ccccc2)c(OC)c1 | -16.7% (inactive)
O=C1NC[C@H](Cc2ccccc2)N(C[C@H]2CCCN2C[C@H](Cc2ccccc2)N2C[C@H](Cc3ccc(O)cc3)N(CC3CCCCCC3)C(=O)C2=O)C1=O | -0.123% (inactive)
Cc1cc(C)cc(CC(=O)N2CCC2(C)C(=O)NS(=O)(=O)c2ccc(Br)cc2)c1 (centres undefined) | 2.66% (inactive)
C[C@@H]1CN([C@@H](C)CO)C(=O)c2cc(NC(=O)Cc3cn(C)c4ccccc34)ccc2O[C@@H]1CN(C)S(=O)(=O)c1ccc(F)cc1 | -12.7% (inactive)
CN1C(=O)NC(c2ccccc2)C2=C1CN(c1cccc(C(F)(F)F)c1)C2=O (centres undefined) | 12.6% (inactive)
Cc1c(-n2cc(C(=O)c3cc(Br)ccc3O)cc(C#N)c2=O)c(=O)n(-c2ccccc2)n1C | -4.17% (inactive)
CCOC(=O)C1(CCOc2ccccc2)CCN(Cc2cccc(F)c2)CC1 | -1.84% (inactive)
COC(=O)C(Cc1ccc(O)cc1)N1Cc2ccccc2C1=O (centres undefined) | -20.3% (inactive)
O=C(NC(=S)Nc1cccc(NC(=O)c2ccccc2)c1)c1cccc([N+](=O)[O-])c1 | 0.228% (inactive)
CC(NC(=O)COC(=O)Cc1ccccc1[N+](=O)[O-])c1ccccc1 (centres undefined) | 7.76% (inactive)
Cn1nnnc1SCC(=O)Nc1cc(C(F)(F)F)ccc1N1CCOCC1 | -1.51% (inactive)

SMILES | activity change, negative = inhibition
C[C@]12CC[C@@H]3c4ccc(O)cc4C(=O)C[C@H]3[C@@H]1CC[C@@H]2O | -13.4% (inactive)
CC(=O)OCC(=O)NCc1ccc2c(c1)OCO2 | -0.026% (inactive)
Cc1cc(C)c2c(=O)n3c(nc2c1)C(Cc1ccc(O)cc1)NC(=O)c1cccnc1-3 (centres undefined) | -21.6% (inactive)
Cc1cc(C)c(C)c(S(=O)(=O)N2CCC(C(=O)N(C)Cc3nc4ccccc4c(=O)[nH]3)CC2)c1C | -2.56% (inactive)
CC(C)N1CCCC(C)(C(=O)Nc2nc3ccccc3n2C)C1 (centres undefined) | 3.76% (inactive)
O=C1[C@@H]2C(Cc3ccc(O)cc3)NC3(C(=O)Nc4ccc(F)cc43)[C@@H]2C(=O)N1c1ccccc1 (some centres undefined) | -19.7% (inactive)
O=C(/C=C/c1ccccc1)Nc1scc(-c2ccccc2)c1C(=O)O | 2.46% (inactive)
CCOc1cc(N2CCOCC2)c(OCC)cc1NC(=O)Cc1ccccc1OC | 14% (inactive)
CCOc1ccc2[nH]c(=O)c(CN(CCO)C(=O)CC)cc2c1 | -1.98% (inactive)
O=C(CCc1ccc(O)cc1)NN=Cc1cc(Br)ccc1O | 4.89% (inactive)
CCOC(=O)Oc1c(OC)cc(C(=O)O[C@@H]2C[C@@H]3CN4CCc5c([nH]c6cc(OC)ccc56)[C@H]4C[C@@H]3[C@H](C(=O)OC)[C@H]2OC)cc1OC | 6.28% (inactive)
N#Cc1c(NCCCO)nc(-c2ccco2)c2c1CCCC2 | -3.41% (inactive)
Cc1ccc(S(=O)(=O)N2CCC(C(=O)Nc3ccc(S(=O)(=O)N4CCCC4)cc3)CC2)cc1 | 4.28% (inactive)
CCCn1nnnc1NC(=O)c1cccs1 | 33.1% (inactive)
CC1(C(=O)Nc2ccc3c(c2)OCCO3)CCN1C(=O)C1(c2ccc(Cl)cc2)CC1 (centres undefined) | -20.4% (inactive)
CCOC(=O)c1c(CN(C)C)n(-c2ccccc2)c2cc(Br)c(O)cc12 | -18.2% (inactive)
NC(=O)c1ccc(NC(=O)COC(=O)c2ccc(Br)c(S(=O)(=O)N3CCOCC3)c2)cc1 | 0.252% (inactive)
C[C@H]1CN([C@@H](C)CO)C(=O)Cc2cc(NC(=O)Nc3ccccc3)ccc2O[C@H]1CN(C)Cc1ccccc1 | -15% (inactive)
Cc1ccc(-n2ncc3c(=O)[nH]c(SCC(=O)N4CCCc5ccccc54)nc32)cc1 | 2.04% (inactive)
